Data reported in the supplement of paper PMC8728848.
This excerpt belongs to a sample that is enriched for the strongest signals.

How the values were obtained:
Assay in all cases: glycan array binding signal (z-score within array); higher = stronger binding
Conditions in all cases: glycan notation: IUPAC condensed, linker removed; mutation: E347A
[1] = molecular target: Fuc(a1-2)[Gal(a1-4)]Gal(b1-4)GlcNAc
Method in brief: (§1)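 Glycan array binding is given as a within-array Z-score, which can be read as non-binding when negative. The arrays, 3228 of them, came from the Consortium for Functional Glycomics database and were retained only where the protein sequence was available. Z-scores were averaged across arrays of the same protein sequence at different concentrations or buffers and across linkers.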

[2] = molecular target: Fuc(a1-3)[GalNAc(b1-4)]GlcNAc
Method in brief: as §1

Gal(a1-3)Gal(b1-4)GlcNAc = molecular target: Gal(a1-3)Gal(b1-4)GlcNAc
Method in brief: as §1

Gal(a1-3)GalNAc = molecular target: Gal(a1-3)GalNAc
Method in brief: as §1

Gal(a1-6)Glc = molecular target: Gal(a1-6)Glc
Method in brief: as §1

Gal(b1-2)Gal = molecular target: Gal(b1-2)Gal
Method in brief: as §1

[3] = molecular target: Gal(b1-3)GlcNAc(b1-3)Gal(b1-4)GlcNAc
Method in brief: as §1

[4] = molecular target: Gal(b1-3)[GlcNAc(b1-6)]GalNAc
Method in brief: as §1

[5] = molecular target: Gal(b1-3)[Neu5Ac(a2-6)]GlcNAc(b1-6)Gal(b1-4)Glc
Method in brief: as §1

[6] = molecular target: Gal(b1-4)GlcNAc(a1-6)Gal(b1-4)GlcNAc
Method in brief: as §1

[7] = molecular target: Gal(b1-4)GlcNAc(b1-3)Gal(b1-4)GlcNAc
Method in brief: as §1

[8] = molecular target: Gal(b1-4)GlcNAc(b1-3)GalNAc
Method in brief: as §1

[9] = molecular target: Gal(b1-4)GlcNAc(b1-6)Gal(b1-4)GlcNAc
Method in brief: as §1

GlcNAc(b1-3)Gal = molecular target: GlcNAc(b1-3)Gal
Method in brief: as §1

GlcNAc3Prop(b1-4)GlcNAc = molecular target: GlcNAc3Prop(b1-4)GlcNAc
Method in brief: as §1

Man(a1-2)Man(a1-3)Man = molecular target: Man(a1-2)Man(a1-3)Man
Method in brief: as §1

[10] = molecular target: Man(a1-2)Man(a1-3)[Man(a1-2)Man(a1-6)]Man
Method in brief: as §1

[11] = molecular target: Man(a1-2)Man(a1-3)[Man(a1-2)Man(a1-6)]Man(a1-6)[Man(a1-2)Man(a1-2)Man(a1-3)]Man
Method in brief: as §1

[12] = molecular target: Man(a1-2)Man(a1-3)[Man(a1-6)]Man(a1-6)[Man(a1-2)Man(a1-3)]Man(b1-4)GlcNAc(b1-4)GlcNAc
Method in brief: as §1

[13] = molecular target: Man(a1-2)Man(a1-6)[Man(a1-3)]Man(a1-6)[Man(a1-2)Man(a1-2)Man(a1-3)]Man
Method in brief: as §1

[14] = molecular target: Man(a1-3)[Man(a1-6)]Man(a1-6)[Man(a1-2)Man(a1-3)]Man(b1-4)GlcNAc(b1-4)GlcNAc
Method in brief: as §1

[15] = molecular target: Man(a1-3)[Man(a1-6)]Man(a1-6)[Man(a1-3)]Man(b1-4)GlcNAc(b1-4)GlcNAc
Method in brief: as §1

[16] = molecular target: Neu5Ac(a2-3)Gal(b1-3)GlcNAc
Method in brief: as §1

[17] = molecular target: Neu5Ac(a2-3)Gal6S(b1-4)[Fuc(a1-3)]GlcNAc
Method in brief: as §1

[18] = molecular target: Neu5Gc(a2-3)Gal(b1-3)GlcNAc
Method in brief: as §1

B1: Surfactant Protein D (Human); Neck + Carbohydrate Recognition Domain (NCRD) (Homo sapiens) (protein)
chain: MLLFLLSALVLLTQPLGYLEAEMKTYSHRTMPSACTLVMCSSVESGLPGRDRDGREGPRGEKGDPGLPGAAGQAGMPGQAGPVGPKGDNGSVGEPGPKGDTGPSGPPGPPGVPGPAGREGALGKQGNIGPQGKPGPKGEAGPKGEVGAPGMQGSAGARGLAGPKGERGVPGERGVPGNTGAAGSAGAMGPQGSPGARGPPGLKGDKGIPGDKGAKGESGLPDVASLRQQVEALQGQVQHLQAAFSQYKKVELFPNGQSVGEKIFKTAQFVKPFTEAQLLCTQAGGQLASPRSAAENAALQQLVVAKNEAAFLSMTDSKTEGKFTYPTGESLVYSNWAPGEPNDDGGSADCVEIFTNGKWNDRACGAKRLVVCEF
glycan array binding signal (z-score) [1]: -0.321 | glycan array binding signal (z-score) [2]: -0.435 | glycan array binding signal (z-score) (Gal(a1-3)Gal(b1-4)GlcNAc): -0.244 | glycan array binding signal (z-score) (Gal(a1-3)GalNAc): -0.384 | glycan array binding signal (z-score) (Gal(a1-6)Glc): -0.408 | glycan array binding signal (z-score) (Gal(b1-2)Gal): -0.48 | glycan array binding signal (z-score) [3]: -0.211 | glycan array binding signal (z-score) [4]: -0.15 | glycan array binding signal (z-score) [5]: -0.424 | glycan array binding signal (z-score) [6]: -0.244 | glycan array binding signal (z-score) [7]: 0.532 | glycan array binding signal (z-score) [8]: -0.384 | glycan array binding signal (z-score) [9]: -0.317 | glycan array binding signal (z-score) (GlcNAc(b1-3)Gal): -0.071 | glycan array binding signal (z-score) (GlcNAc3Prop(b1-4)GlcNAc): -0.18 | glycan array binding signal (z-score) (Man(a1-2)Man(a1-3)Man): 1.58 | glycan array binding signal (z-score) [10]: 6.34 | glycan array binding signal (z-score) [11]: -0.461 | glycan array binding signal (z-score) [12]: 10.1 | glycan array binding signal (z-score) [13]: 5.19 | glycan array binding signal (z-score) [14]: 10.2 | glycan array binding signal (z-score) [15]: 0.008 | glycan array binding signal (z-score) [16]: -0.335 | glycan array binding signal (z-score) [17]: -0.255 | glycan array binding signal (z-score) [18]: 0
